Assay results taken from PubChem BioAssay (NCI).
About 83,000 compounds went through this panel and 20% of them were active in at least one assay; those are over-represented in the sample as a whole.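 Assay: single dose, 48 h. Readout: percent growth (0 = no net growth; negative = cell death). Active: <10.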 Active and inactive are the calls of the source.

Tested on: HCT-15 colon
Assay: NCI-60 one-dose screen, 48 h (100 = growth as untreated, 0 = no growth, -100 = all killed)
Conditions: 10 µM unless noted
Experimental: Growth inhibition of the HCT-15 human tumor cell line is measured as a screen for anti-cancer activity. Cells are grown in 96 well plates and exposed to the test compound for 48 hours. Compounds are tested at a single concentration, which is 10^-5 M for most compounds. The reported endpoint is percent growth (GI% or GIPRCNT), where numbers from 0 - 100% represent growth inhibition, and numbers from -100% - 0 represent cell death. For example, a value of 40 represents 60% growth inhibition. A value of 0 means no net growth occurred over the course of the experiment. A value of -40 indicates 40% of cells at the beginning of the experiment died by the end of the experiment. A value of -100 means all cells are dead at the end of the experiment.
NCI-60 Human Tumor Cell Lines Screen was performed using the standard one-dose NCI protocol, which is described in more detail at https://dtp.cancer.gov/discovery_development/nci-60/default.htm.
Compounds with GIPRCNT values below 10 were considered active. Activity score was based on GIPRCNT using the following formula: […]
Score is 0 for GIPRCNT values of 100 or above, 50 for GIPRCNT values of 0, and 100 for GIPRCNT values of -100.

| SMILES | growth |
| --- | --- |
| Nc1ncnc2c1N=C(c1ccc(Cl)cc1)CC(c1cccc(Nc3ccnc4cc(Cl)ccc34)c1)N2 (stereo not given) | 21.1% (inactive) |
| C[N+]1=C(/C=C/c2ccccc2Cl)C(C)(C)c2ccccc21 | 101% (inactive) |
| O=C(c1cccc(N2CCOCC2)n1)c1c[nH]c2ccccc12 | 95.7% (inactive) |
| O=C(Nc1cc(Cl)cc(Cl)c1)Oc1c(Cl)c(Cl)c(Cl)c(Cl)c1Cl | 77.8% (inactive) |
| Cc1ccc2cnc(N)c(C#Cc3cc(C(=O)Nc4ccc(CN5CCN(C)CC5)c(C(F)(F)F)c4)cnc3C)c2c1 | -40.5% (active) |
| O=C1/C(=C/c2ccccn2)SC(=S)N1N1CCOCC1 | 102% (inactive) |
| CN1C(=O)/C(=C/c2ccc(C(=O)Nc3ncc(Cc4cccc(C(F)(F)F)c4)s3)cc2)SC1=S | 36.3% (inactive) |
| CC(C)c1ccc2c(c1)CC[C@H]1[C@](C)(C(=O)OCC#CCN3CCCC3)CCC[C@]21C | 42.7% (inactive) |
| CCCOC(=O)Nc1nc2ccc(SCC)cc2s1 | 54.3% (inactive) |
| CCOC(=O)c1nnn(Cc2cc(=O)oc3ccc(O)cc23)c1C | 103% (inactive) |
| O=C(Cn1nc(-c2cccc3ccccc23)ccc1=O)NCc1cccc(Cl)c1 | 28.9% [50 µM] (inactive) |
| Nc1nc(N)c2c(n1)NC(c1cccc(Nc3ccnc4cc(C(F)(F)F)ccc34)c1)CC(c1ccc3c(c1)OCO3)=N2 (stereo not given) | 37.4% (inactive) |
| O=c1cc(CNc2cc(F)cc(F)c2)c2ccc(I)cc2[nH]1 | 32.1% (inactive) |
| Cc1nn(C)c2ncnc(N/N=C/c3cccc(O)c3O)c12 | 28.9% (inactive) |
| O=C(Oc1ccc2c(c1)sc1nc(-c3ccccc3)[nH]c(=O)c12)C(F)(F)F | 22.2% (inactive) |
| COCCn1cc(-c2csc(-c3c[nH]c4ccccc34)n2)c2cccnc21 | 25.8% (inactive) |
| O=c1cc(CP(=O)(O)O)c2cc(O)c(-c3ccccc3)cc2o1 | 101% (inactive) |
| COc1ccc(C/C(C)=C(\c2ccc(Cl)cc2)c2ccc(OCCN3CCCC3)cc2)cc1 | 40.2% (inactive) |
| C#CCOc1ccc2nc(CCl)c(Cl)c(Nc3cccc(C(F)(F)F)c3)c2c1 | 36.3% (inactive) |
| CCOC(=O)CC[C@H](NC(=O)c1ccc(N(C)Cc2cnc3nc(N)nc(N)c3n2)c2ccccc12)C(=O)OCC | 30% (inactive) |

| SMILES | growth |
| --- | --- |
| O=C1C(Cl)=C(Nc2ccccc2)C(=O)c2ccccc21 | -78.2% (active) |
| Nc1nc(N(Cc2ccccc2)c2ccccc2)c2cn[nH]c2n1 | 49.8% (inactive) |
| NS(=O)(=O)c1ccc(C(=O)N=Nc2c(O)[nH]c3ccc(Cl)cc23)cc1 | 99.4% (inactive) |
| O=C(c1ccc(Br)cc1)C(Br)C(c1ccc(Cl)cc1)C(c1ccccc1)[N+](=O)[O-] (stereo not given) | 84.8% (inactive) |
| CCCc1cc(=O)oc2c(C(=O)CC(C)C)c(O)c(CC=C(C)C)c(O)c12 | 16.9% (inactive) |
| COc1cc2c3c(c4c5ccccc5[nH]c4c2c(OC)c1OC)C(=O)N(CCN1CCCCC1)C3=O | -87.2% (active) |
| COC12C=C/C(=C(/C(=O)OCCSc3ccnn3C)C(=O)CCCCCCCCC3(OC)C=C/C(=C(/C(=O)OCCSc4ccnn4C)C(=O)CCCCCCCC1)O3)O2 | -19.5% (active) |
| CCCC(O)Cn1ncc(C(=O)OCC)c1NC(=O)NCc1cccc(C(F)(F)F)c1 (stereo not given) | 104% (inactive) |
| CN(C)CCCC1(c2ccc(F)cc2)OCc2cc(-c3csc4ccccc34)ccc21 (stereo not given) | -59.7% (active) |
| CCOC(=O)C#Cc1c(C(=O)OCC)nnn1[C@@H]1O[C@H](COC)[C@@H](OC)[C@H]1OC | -12.2% (active) |
| Nc1ccc(-c2ccncc2)cc1NC(=O)N1CCCC1 | 100% (inactive) |
| O=C(O)CCCCCCCCCCN1C(=O)/C(=C2/C(=O)N(CC(=O)O)c3ccc(Br)cc32)SC1=S | 44.2% (inactive) |
| COc1ccc(N=C2NN=C(c3c[nH]c4ccccc34)CS2)cc1OC | 43.3% (inactive) |
| Cc1[nH]n(-c2cccc(Cl)c2)c(=O)c1/C=C1\C=c2ccccc2=CC1=O | 49.9% (inactive) |
| O=C1CCC(C(=O)N/N=C/c2cc(F)ccc2F)N1 (stereo not given) | 98.6% (inactive) |
| CN(C)C1CN(C(=O)c2cc(-c3ccc4ncnc(N5CCc6cc(F)c(Cl)cc65)c4c3)cnc2N)C1 | 7.17% (active) |
| COc1cc(/C=C/C(=O)c2cc(OC)c(OC)c(OC)c2)ccc1Oc1nc2c(c(=O)n(C)c(=O)n2C)n1C | 0.728% (active) |
| COC1C(O)CC(OC2CC(OC3CC(O[C@@H]4C(=O)c5c(cc6cc(OC7CC(OC8CC(O)C(O)C(C)O8)C(O)C(C)O7)c(C)c(O)c6c5O)CC4[C@H](OC)[C@@H](O)C(C)=O)OC(C)C3O)OC(C)C2O)OC1C (stereo not given in full) | 28% (inactive) |
| CCN(CC)C(=O)CC1=C(C)/C(=C/c2[nH]c(-c3ccc[nH]3)cc2OC)N=C1C | 1.25% (active) |
| O=C1O[C@@H](c2ccccc2Cl)[C@@H]2c3cc4c(cc3CCN12)OCO4 | 101% (inactive) |
